Experimental data as given in PubChem BioAssay (NCI).
About 79,000 compounds went through this panel and 15% of them were active in at least one assay; those are over-represented in the sample as a whole. Unmarked numbers belong to inactive results. Active and inactive are the calls of the source. No stated cut-off is given here; in the data, active means growth inhibition above about 70%; inactive means the rest.

Assays:
[1] = NCI Yeast Anticancer Drug Screen. Data for the rad50 strain (AID 155);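 further: 0% = growth of vehicle-only cultures of the same strain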; conditions: S. cerevisiae rad50 strain growth inhibition, stronger effect = higher value
Procedure, shortened: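 Relative growth inhibition (compound vs vehicle) was measured in yeast with a defined repair-gene alteration.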

[2] = NCI Yeast Anticancer Drug Screen. Data for the mec2-1 strain (AID 157); conditions: S. cerevisiae mec2-1 strain, stronger effect = higher value
Procedure, shortened: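 Readout is yeast growth inhibition, normalised to vehicle-treated controls, in the mec2-1 strain exposed to compound.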

[3] = NCI Yeast Anticancer Drug Screen. Data for the sgs1 mgt1 strain (AID 161);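 further: 0% = growth of cultures given vehicle only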; conditions: S. cerevisiae sgs1 mgt1 strain, stronger effect = higher value
Procedure, shortened: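 This yeast growth screen uses a strain with defined DNA-repair lesions; compound-treated growth is compared with vehicle-treated growth.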

[4] = NCI Yeast Anticancer Drug Screen. Data for the cln2 rad14 strain (AID 165);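 further: 0% = growth equal to vehicle treated cultures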; conditions: S. cerevisiae cln2 rad14 strain, stronger effect = higher value
Procedure, shortened: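 Relative to vehicle controls, growth inhibition of compound-treated cln2 rad14 yeast was recorded.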

[5] = NCI Yeast Anticancer Drug Screen. Data for the bub3 strain (AID 167); conditions: S. cerevisiae bub3 mutant strain, stronger effect = higher value
Procedure, shortened: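 Screening used yeast with an engineered genetic alteration affecting cell cycle control. Compound-exposed cultures were compared with vehicle cultures, and reduced growth was taken as inhibition.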

[6] = NCI Yeast Anticancer Drug Screen. Data for the mlh1 rad18 strain (AID 175); conditions: S. cerevisiae mlh1 rad18 strain growth inhibition, stronger effect = higher value
Procedure, shortened: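 Test agents were incubated with a yeast strain of defined genotype (DNA damage repair defect). Inhibition of growth was derived by comparison with vehicle-exposed cultures.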

[7] = at 5.0 µM (retest, dose inferred, filed as 0.5)
[8] = at 50.0 µM (retest, dose inferred, filed as 5.0)

SMILES	growth inhibition [1, 7] [%]	growth inhibition [1, 8]	growth inhibition ([1]; at 50.0 µM)	growth inhibition [2, 7] [%]	growth inhibition [2, 8]	growth inhibition ([2]; at 50.0 µM)	growth inhibition [3, 7] [%]	growth inhibition [3, 8]	growth inhibition ([3]; at 50.0 µM)	growth inhibition [4, 7] [%]	growth inhibition [4, 8]	growth inhibition ([4]; at 50.0 µM)	growth inhibition [5, 7] [%]	growth inhibition [5, 8]	growth inhibition ([5]; at 50.0 µM)	growth inhibition [6, 7] [%]	growth inhibition [6, 8]	growth inhibition ([6]; at 50.0 µM)
Cc1ccc(Cc2nc(=S)[nH][nH]2)cc1	20	19%	1.6%	-3	6%	-38.5%	-3	9%	-2.75%	1	1%	-9.2%	8	19%	-6.3%	14	21%	-34.8%
CC(CN(C)C)C(/C=C/c1ccc(Cl)c(Cl)c1)=N\Nc1ccccc1 (stereo not given)	2	96% (active)	54.1%	-3	98% (active)	98.7% (active)	3	99% (active)	49.3%	3	96% (active)	47.1%	-1	91% (active)	88.4% (active)	9	96% (active)	64.6%
COc1ccc(OC)c2c1C=C[C@H](C1(C)SCCS1)C2C(C)=O (stereo not given in full)	6	82% (active)	74% (active)	-4	88% (active)	82% (active)	6	77% (active)	80.7% (active)	7	83% (active)	72.3% (active)	-2	90% (active)	76.5% (active)	-13	92% (active)	77% (active)
COc1ccc2c(c1)CCCN2CCCCCCCCCN1CCCCC1	31	36%	62%	27	53%	57.9%	45	81% (active)	82.8% (active)	35	44%	42.4%	45	76% (active)	79.6% (active)	47	63%	69%
CC(=O)Nc1cccc(C(=O)O)c1	6	-2%	1.3%	-1	-4%	0%	-5	1%	5.75%	4	-1%	39.9%	4	7%	8.6%	1	-3%	-16.6%
CCCCCCCCCCCCOC(=O)C[n+]1cccc(C(N)=O)c1	-1	99% (active)	99.8% (active)	-4	99% (active)	99.7% (active)	-3	81% (active)	99.8% (active)	-8	96% (active)	98.2% (active)	-6	99% (active)	99.6% (active)	-4	99% (active)	99.7% (active)
O=C(COc1ccccc1)Oc1c(Cl)c(Cl)c(Cl)c(Cl)c1Cl	23	94% (active)	94% (active)	28	97% (active)	98% (active)	34	98% (active)	96% (active)	10	97% (active)	96% (active)	11	96% (active)	98.3% (active)	23	97% (active)	97.5% (active)
NC(=S)NNC(=O)c1cccnc1	4	78% (active)	-5.1%	1	39%	-5.95%	2	46%	45.6%	5	75% (active)	-31.4%	2	82% (active)	0.15%	-1	68%	50.8%
O=C(N/C(=C\c1ccc(/C=C(\NC(=O)c2ccccc2)c2nc3ccccc3s2)cc1)c1nc2ccccc2s1)c1ccccc1	57	57%	85.1% (active)	32	32%	87.5% (active)	42	42%	85.6% (active)	38	38%	84.7% (active)	60	60%	85.5% (active)	28	28%	83.8% (active)
CCCCC(CSC#N)SC#N (stereo not given)	14	98% (active)	99% (active)	14	98% (active)	98.3% (active)	12	97% (active)	97.2% (active)	3	95% (active)	97.2% (active)	16	97% (active)	98% (active)	24	98% (active)	98.3% (active)
